SW480 rerep = induces DNA re-replication in SW480 colon adenocarcinoma cells; SW480 DNA re-replication, Hoechst DNA content imaging, 48 h; Potency, µM (doses to about 46.1 µM), inactives show top-dose re-replication activation, hits mostly activators; hit rate 1.8% among 340,000; AID 624297; also: % of control where 0% means no effect; nearly all actives have a fitted effect of over 55% in size
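Image-based read-out: total Hoechst fluorescence of nuclei (405 nm excitation, 500-530 nm emission), with hits raising the fraction of high-intensity nuclei. SW480 colon cells incubated 48 hr with compounds at 37 C.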
ELG1 DNA repair = inhibitors of ELG1-dependent DNA repair in HEK293T cells. HEK293T ELG1-luciferase reporter, luminescence, 16 h; DNA damage induced by 5-fluorouridine. Potency, µM (top dose mostly 46.1 µM), without a hit: at the highest dose activity change, negative = inhibition, most hits filed as inhibitors. hit rate 2.3% among 330,000; also: % is scaled to controls: 0 for no effect and ±100 for the full control effect; nearly all actives have a fitted effect of over 55% in size
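DMSO vehicle served as the neutral condition. Each well held 2,000 cells given 5-fluorouridine plus compound; after 16 hr at 37 °C/5% CO2, ONE-Glo was added and luciferase measured 30 min later.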
KB-3-1 tox = KB-3-1 parental cell cytotoxicity; KB-3-1 viability, CellTiter-Glo ATP luminescence, 72 h; Potency, µM (highest dose often 46.1 µM), hits mostly cytotoxic; hit rate 1.4% among 400,000; also: % is scaled to controls: 0 for no effect and ±100 for the full control effect; nearly all actives have a fitted effect of over 60% in size
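Parental KB-3-1 adenocarcinoma cells in phenol-red-free DMEM with 10% FBS were pin-treated with compounds at several concentrations, incubated 72 h at 37 °C, and viability read by CellTiter-Glo luminescence; concentration-effect curves were fitted after normalization.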
KB-V1 MDR tox = kills drug-selected multidrug resistant KB-V1 cells. KB-V1 MDR cells viability, CellTiter-Glo, 72 h. Potency, µM (highest dose often 46.1 µM), usual class: cytotoxic. hit rate 3.4% among 400,000. AID 1347076; also: % is scaled to controls: 0 for no effect and ±100 for the full control effect; nearly all actives have a fitted effect of over 60% in size
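Cells of the MDR subline KB-V1 are plated, dosed with compound at multiple concentrations, and incubated 72 h at 37 degrees C; CellTiter-Glo is then added and luminescence read after 10 min.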
MCF10A rereplic = inducers of DNA re-replication in MCF 10A breast cells. MCF 10A DNA re-replication, Hoechst nuclear intensity, 48 h. Potency, µM (titrated, usually from 46.1 µM), for inactives: top-dose activity, positive = re-replication, most hits filed as activators. hit rate 2.9% among 350,000; also: % of control where 0% means no effect; nearly all actives have a fitted effect of over 50% in size
* hit, by the source's call; i = inactive; ? = inconclusive; / = no result given; ! = not active in a repeat; [ ] = remark or other dose. Most compounds without a hit are left out; they make up all but 8.1% or so of the library. Calls follow the shape of the dose curve; as a rule, active = well fitted curve in the direction sought with a large enough effect; inconclusive = small, poorly fitted or top-dose-only effect, or another doubt; inactive = no such curve, though single readings can be large; an effect the other way counts as inactive or inconclusive. Potency is read from the fitted curve at half-maximal effect.

SMILES	SW480 rerep	ELG1 DNA repair	KB-3-1 tox	KB-V1 MDR tox	MCF10A rereplic
COc1ccc(C2CC(=O)N(CC(=O)NCC3CCCO3)c3ccccc3S2)cc1OC (stereo not given)	-6.4%	1.1%	i	i	-3.2%
Cn1cc(S(=O)(=O)Cc2ccc(F)cc2)c2ccccc21	-8.0%	?	i	i	-0.7%
Cc1ccc(S(=O)(=O)Nc2cccc(Cl)c2)cc1NC(=O)c1cccnc1	?	-13.3%	i	i	?
CC1(C)Oc2ccc3ccc(=O)oc3c2/C(=C/Nc2ccccc2)C1=O	?	?	i	?	?
O=C(NCCc1csc(-c2ccc(C(F)(F)F)cc2)n1)c1ccc(F)c(F)c1	/	/	23.1µM*	13µM*	/
c1cnc2ncc3sccc3c2c1	16.4µM*	7.7%	i	i	-6.6%
Cc1ccc(N2CC(C(=O)Nc3nnc(SCCC4OCCO4)s3)CC2=O)cc1 (stereo not given)	2.9%	0.3%	i	?	2.4%
O=C1C=CC(=O)C(C2=C3C(=O)N(CCc4ccccc4)CC(=O)N3CCC2)=C1	?	?	i	i	7.31µM*
O=C(c1cccs1)N(Cc1cccc(Cl)c1)C1CCS(=O)(=O)C1 (stereo not given)	-1.2%	3.6%	i	14.6µM*	-1.3%
COc1cc(/C=C/C(=O)O)cc(OC)c1O	7.1%	/	i	i	4.8%
CCOCCCNC(=S)NCCNc1nc2c(C)cccc2cc1C#N	?	?	i	i	?
COc1cc(NC(=O)Cc2nn(C)c(=O)c3ccccc23)cc(OC)c1OC	-8.4%	?	i	14.6µM*	6.4%
CCOc1cc(N2CCOCC2)c(OCC)cc1NC(=O)c1ccc(OC)cc1	-4.4%	?	i	?	?
O=c1[nH]c(COc2ccccc2)nc2ccccc12	?	?	i	?	?
CCc1ccc(NC(=O)c2sc3nc(C)nc(N4CCN(c5ccccn5)CC4)c3c2C)cc1	16.7%	-2.6%	i	?	?
COc1ccccc1/C=C/C(=O)/C=C/c1ccccc1O	?	?	?	?	10.3µM*
O=C(N/N=C/c1ccccc1Cl)c1n[nH]c2c1CCCC2	-2.7%	?	?	i	-1.6%
CCc1ccc(N/C(SCc2ccccc2C)=C(/C#N)C(=O)NCc2ccco2)cc1	3.66µM*	-13.2%	?	i	-38.1%[0.0737 µM]
C[C@H](NC(=O)Nc1cccc(Br)c1)C(=O)O	-0.2%	2.8%	i	i	-1.0%
CCCOc1ccc(NC(=O)C2CC(=O)N/C(=N/N=C(\C)CCc3ccc4c(c3)OCO4)S2)cc1 (stereo not given)	-10.6%	18.6%	i	i	?
Cc1cccnc1CN1CCN(C(=O)c2cc(COc3ccc4ncccc4c3)on2)CC1	2.7%	?	?	6.51µM*	?
Cc1onc(C(=O)/C=C/N(C)C)c1C(=O)Nc1nccs1	-4.9%	?	i	i	-5.5%
CN(C)CCC=C1c2ccccc2C(C)(C)c2ccccc21	?	/	/	/	29.9µM*
COc1ccc(Nc2c3ccccc3nc3ccccc23)cc1	23.1µM*	?	6.51µM*	?	-2.4%
CCc1ccc(CNC(=O)Cc2ccc(NC(=O)C3=C(C)OCCS3)cc2)cc1	?	?	1.16µM*	1.16µM*	?
SMILES	SW480 rerep	ELG1 DNA repair	KB-3-1 tox	KB-V1 MDR tox	MCF10A rereplic
CCCCC[C@H](C)N1C[C@H](COCc2ccccc2)Oc2cc(N3CC[C@H](N(C)C)C3)ccc2S1(=O)=O	/	/	?	20.6µM*	/
C[C@H]1CN[C@@H](CCO)/C1=C\c1ccccc1	-21.5%	/	i	i	-6.0%
COc1cc(NC(=O)c2ccnnc2)cc(C(=O)Nc2cccc(C(F)(F)F)c2)c1	2.1%	-10.0%	i	i	-4.3%
O=C(Oc1ccccc1C(=O)Nc1ccccc1)c1ccccc1Br	14.6µM*	?	11.6µM*	16.4µM*	5.17µM*
COc1ccc(CNC(=O)Cc2nn(C)c(=O)c3ccccc23)cc1	-4.8%	-18.1%	?	i	17.6%
Cc1ccc(/C(N)=N/OC(=O)COc2cccc3ccccc23)cc1	/	/	i	i	/
Cc1ccc(S(=O)(=O)Nc2ccc3ccccc3c2[N+](=O)[O-])cc1	-4.2%	/	i	i	18.4µM*
COc1cccc2cc(C(=O)NC3CC4CCC3C4)oc12 (stereo not given)	1.1%	-18.4%	?	?	-11.5%
O=C(COc1cccc(NC(=O)c2cccc([N+](=O)[O-])c2)c1)c1ccc(F)cc1	-2.2%	?	?	?	?
CCOC(=O)N1CCN(C(=O)c2cnn3c(C)c(Cc4ccc(C)cc4)c(C)nc23)CC1	-5.9%	?	i	3.66µM*	4.5%
Cc1cccc(/C=C2\Sc3ccc(C(=O)N4CCC(C(N)=O)CC4)cc3N(C)C2=O)c1	2.3%	-16.7%	?	i	-4.1%
CC[C@@H]1CC=C[C@H]2[C@H]1C(=O)N(Cc1ccccc1)[C@H]2c1ccoc1	1.5%[9.22 µM]	-15.6%	14.6µM*	?	8.2µM*
N#C/C(=C/c1cccc(C(F)(F)F)c1)c1nc(CCN2C(=O)c3ccccc3C2=O)cs1	-3.6%	0.0%	i	20.6µM*	5.6%
CCOC(=O)c1ccc2c(c1)nc(SCC(=O)c1cc3ccccc3o1)n2CC	-1.5%	?	i	18.4µM*	?
Nc1ccccc1OC1=NS(=O)(=O)c2ccccc21	/	/	?	i	/
CCCCC[C@@H](C)N1C[C@@H](COCc2ccccc2)Oc2cc(N3CC[C@@H](N(C)C)C3)ccc2S1(=O)=O	/	/	?	20.6µM*	/
CCCc1cc(=O)[nH]c(SCc2cc(=O)oc3cc(C)c(C(C)C)cc23)n1	0.3%	9.1%	i	20.6µM*	?
CN(C)C(CNc1ncnc2sc3c(c12)CCCCC3)c1ccco1 (stereo not given)	-4.0%	-8.9%	i	?	4.9%
O=c1[nH]nc(N/N=C/c2ccc(Cl)cc2Cl)c(=O)[nH]1	11.6%	?	i	i	1.2%
CCCOc1ncnc2c1[nH]c1ccc(OC)cc12	20.4%	?	?	14.6µM*	8.5%
COc1cc(-c2cc(C(=O)Nc3ccc(S(N)(=O)=O)cc3)c3ccccc3n2)cc(OC)c1OC	8.7%	?	i	i	?
C[C@H](CO)N1C[C@H](C)[C@@H](CN(C)S(=O)(=O)c2ccccc2)Oc2ccc(NC(=O)Nc3ccccc3)cc2C1=O	-2.4%	20.6µM*	i	i	-13.0%
O=C(c1ccc(-c2ccc([N+](=O)[O-])cc2)o1)N1CCCCCCC1	8.6%	?	?	i	11.6µM*
